40 molecules from PubChem BioAssay can be followed below.

Inconclusive results are not listed. A number with no mark means an inactive call. Cut-off read from the data, not from the text of the source: active = percent of DMSO control GFP below about 86%; inactive = the rest, inconclusive results apart.

A short description of the test: yeast TOR pathway RPL19A-GFP modulators, primary screen, cell-based, S. cerevisiae, multiplex flow cytometry (AID 1862).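 Note: lower values mimic rapamycin by blocking the RPL19A rise seen in DMSO cells.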 The note with it: S. cerevisiae RPL19A-GFP strain, flow cytometry fluorescence, 3 h; at 10 µM; stronger effect = lower value.
Consider `CCN(CC)C(=O)N1CCN(C)CC1`, for which the percent of DMSO control GFP was 101%.

For the molecule `CC1(C)[C@@H](O)CC[C@]2(C)[C@H]3C(=O)C=C4[C@@H]5C[C@@](C)(C(=O)O)CC[C@]5(C)CC[C@@]4(C)[C@]3(C)CC[C@@H]12`, the percent of DMSO control GFP is 98.8%.

For `O=C(Nc1ccc(Cl)cn1)Nc1ccccc1Cl`, the percent of DMSO control GFP is 103%.

Regarding `COc1c(C=O)c(CCN(C)C(=O)c2ccc(F)cc2)cc2c1OCO2`, the percent of DMSO control GFP was 103%.

`COc1ccc(C2C3=C(CC(C)(C)CC3=O)N(C)C3=C2C(=O)CC(C)(C)C3)cc1`: the percent of DMSO control GFP is 101%.

For `CC(C)(Sc1cc(C(C)(C)C)c(O)c(C(C)(C)C)c1)Sc1cc(C(C)(C)C)c(O)c(C(C)(C)C)c1`, the percent of DMSO control GFP was 101%.

In the case of `CC(=O)NC(NC(=S)N1CCCCCC1)C(Cl)(Cl)Cl` (stereo not given), the percent of DMSO control GFP is 102%.

With `Cc1ccc2c(CC(=O)O)coc2c1`, the percent of DMSO control GFP was 104%.

On to `COc1cccc(N2C(=O)CC(c3c[nH]c4ccccc34)C2=O)c1` (stereo not given), for which the percent of DMSO control GFP is 108%.

`CC1(CC(=O)Nc2ccccc2)NC(=S)N(c2ccccc2)N1` (stereo not given): the percent of DMSO control GFP was 106%.

For `O=c1nc2n(c3c1oc1ccccc13)Cc1ccccc1-2`, the percent of DMSO control GFP is 100%.

On to `COC(=O)c1ccc(NC(=O)C23CCC(C)(C(=O)O2)C3(C)C)cc1` (stereo not given), for which the percent of DMSO control GFP was 95.2%.

On to `c1cnc(N2CCN(Cc3ccc4c(c3)OCO4)CC2)nc1`, for which the percent of DMSO control GFP is 101%.

For the molecule `CCOC(=O)C1=C(N)Oc2c(c(=O)[nH]c3ccccc23)C1c1ccccc1` (stereo not given), the percent of DMSO control GFP was 100%.

On to `CCOc1ccc2[nH]c3c(=O)n(CCc4ccc(OC)cc4)cnc3c2c1`, for which the percent of DMSO control GFP is 99.5%.

As to `CC(=O)OC(C)C[N+](C)(C)C` (stereo not given), the percent of DMSO control GFP was 103%.

In the case of `CNc1c2c(nn1C)CCCC2`, the percent of DMSO control GFP is 104%.

For the molecule `O=C(CN1C(=O)/C(=C/c2cccc(Br)c2)SC1=S)Nc1cccnc1`, the percent of DMSO control GFP is 101%.

Take `N/C(Cc1ccc(Cl)cc1Cl)=N\OC(=O)c1ccc(Br)o1`: the percent of DMSO control GFP is 93.5%.

As for `O=C(c1ccco1)N1CCCN(Cc2nc(-c3ccc4c(c3)OCO4)no2)CC1`, the percent of DMSO control GFP is 104%.

Regarding `Cc1ccc2c(c1)C(O)(C1COC(C)(C)CC1=O)C(=O)N2C` (stereo not given), the percent of DMSO control GFP was 107%.

In the case of `CC(C)(C)C(=O)N1CCCC1C(=O)O` (stereo not given), the percent of DMSO control GFP is 104%.

For `COc1ccc(C2NC(=O)c3ccccc3O2)c(OC)c1OC` (stereo not given), the percent of DMSO control GFP is 105%.

Consider `CC(C(=O)O)c1cccc(C(=O)c2ccccc2)c1` (stereo not given), for which the percent of DMSO control GFP was 102%.

Consider `C[N+]1(C2CCC3CCCC2C3O)CCCCC1` (stereo not given), for which the percent of DMSO control GFP was 108%.

As to `CCc1cc(=O)oc2cc3occ(-c4ccc(OC)c(F)c4)c3cc12`, the percent of DMSO control GFP is 96.8%.

With `COC(=O)[C@H]1[C@H]2C[C@@H]3c4[nH]c5cc(OC)ccc5c4CCN3C[C@H]2C[C@@H](OC(=O)c2ccc(N)cc2)[C@@H]1OC`, the percent of DMSO control GFP is 105%.

In the case of `O=C(CN1CCN(Cc2ccccc2)CC1)N1CCCc2c1c(=O)oc1ccc(O)cc21`, the percent of DMSO control GFP is 93.3%.

With `CCOc1ccc2ccccc2c1C(=O)N[C@@H]1C(=O)N2[C@@H]1SC(C)(C)[C@@H]2C(=O)O`, the percent of DMSO control GFP was 101%.

On to `COc1ccccc1N1CCN(CC(O)COc2cccc3ccccc23)CC1` (stereo not given), for which the percent of DMSO control GFP was 102%.

Regarding `C[C@]12CC[C@@H]3c4ccc(O)cc4[C@@H](O)C[C@H]3[C@@H]1CC[C@@H]2O`, the percent of DMSO control GFP was 103%.

Consider `O[C@H]1COC2C1OC[C@@H]2O` (stereo not given in full), for which the percent of DMSO control GFP was 99%.

In the case of `O=C(NCCO)c1ccc(Cl)c(Cl)c1`, the percent of DMSO control GFP is 103%.

Take `O=C(Nc1ccc(C(=O)NC2CCCCC2)cc1)c1cccnc1`: the percent of DMSO control GFP is 99.5%.

Regarding `CC(=O)Oc1ccc(C(c2ccc(OC(C)=O)cc2)c2ccccn2)cc1`, the percent of DMSO control GFP was 98.9%.

In the case of `CC(CCc1ccccc1)NC(=O)/C=C/c1ccccc1` (stereo not given), the percent of DMSO control GFP was 92.6%.

For `Cc1ccc2nc(NC3=NC(CC(=O)O)C(=O)N3)nc(C)c2c1` (stereo not given), the percent of DMSO control GFP is 105%.

In the case of `O=C(NC(Nc1ccccn1)C(Cl)(Cl)Cl)c1ccccc1` (stereo not given), the percent of DMSO control GFP was 100%.

As for `NC(N)=N/N=C/c1cccc(Cl)c1Cl`, the percent of DMSO control GFP was 104%.

For the molecule `COc1ccccc1C(=O)Oc1ccc2c(c1)O/C(=C\c1ccncc1)C2=O`, the percent of DMSO control GFP was 94.7%.
